This is an account of results in the supplement of paper PMC7184167.

In this assay the test system is replication-induced senescent mouse newborn dermal fibroblasts (NBF). Kind of assay: relative cell viability of senescent cells (fraction); higher = less killing of senescent cells. The following applies: 1 µM; 3 days. The procedure: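 Replication-induced senescent newborn mouse skin fibroblasts (NBFs) in 24-well plates were treated with a Selleck FDA-approved drug library at 1 µM for 3 days.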

SMILES strings stand for the structures. Where a name gives a salt, the structure may show the parent alone.

Consider `CC(C)CN(C[C@@H](O)[C@H](Cc1ccccc1)NC(=O)O[C@H]1CO[C@H]2OCC[C@H]21)S(=O)(=O)c1ccc(N)cc1` [Darunavir Ethanolate], for which the relative cell viability stood at 0.839.
In the case of `N=C(N)NC(=N)N1CCOCC1` [Moroxydine HCl] it was 0.965.
In the case of `O=C(O)CSCC(=O)NC1CCSC1=O` (stereo not given) [Erdosteine] it was 0.979.
In the case of `Nc1ccc(S(=O)(=O)Nc2ccccn2)cc1` [Sulfapyridine] it was 0.951; in that of `Cn1ccnc1S` [Methimazole], 0.994; in that of `CN1CCN(CCOc2cc(OC3CCOCC3)c3c(Nc4c(Cl)ccc5c4OCO5)ncnc3c2)CC1` [Saracatinib (AZD0530)], 0.626.
Compound `CC(=O)O[C@@]12CO[C@@H]1C[C@H](O)[C@@]1(C)C(=O)[C@H](O)C3=C(C)[C@@H](OC(=O)[C@H](O)[C@@H](NC(=O)OC(C)(C)C)c4ccccc4)C[C@@](O)([C@@H](OC(=O)c4ccccc4)[C@H]21)C3(C)C` [Docetaxel] displayed a relative cell viability of 0.565.
In the case of `COC(=O)C1=C(C)NC(C)=C(C(=O)OC(C)C)C1c1cccc2nonc12` (stereo not given) [Isradipine] it was 0.977.
On to `CO[C@H]1/C=C/O[C@@]2(C)Oc3c(C)c(O)c4c(O)c(c(/C=N/N5CCN(C6CCCC6)CC5)c(O)c4c3C2=O)NC(=O)/C(C)=C\C=C\[C@H](C)[C@H](O)[C@@H](C)[C@@H](O)[C@@H](C)[C@H](OC(C)=O)[C@@H]1C` [Rifapentine], for which the relative cell viability turned out to be 0.659.
Then `C[C@H](Cc1cc2c(c(C(N)=O)c1)N(CCCO)CC2)NCCOc1ccccc1OCC(F)(F)F` [Silodosin], with 0.806.
